Compound activity: PubChem BioAssay, Bradner/Qi Labs at DFCI
CBX7 AlphaScr = inhibitors of human CBX7 binding to H3K27me3 peptide; O95931; AID 1224903; 66,000 compounds, 1.1% hits; normalised signal (fraction of DMSO) (concentration not given with the values); AlphaScreen His6-CBX7 / biotin-H3K27me3 peptide binding; active compounds read low; in the data active means normalised signal below about 0.5
Target sequence (O95931 whole entry, looked up): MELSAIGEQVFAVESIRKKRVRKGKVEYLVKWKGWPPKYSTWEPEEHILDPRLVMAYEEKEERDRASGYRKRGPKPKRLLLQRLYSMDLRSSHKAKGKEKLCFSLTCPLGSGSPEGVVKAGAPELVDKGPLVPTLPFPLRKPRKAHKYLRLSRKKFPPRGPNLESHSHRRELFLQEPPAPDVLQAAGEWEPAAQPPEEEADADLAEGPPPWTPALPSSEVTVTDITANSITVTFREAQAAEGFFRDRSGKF
Each line names hits and unclear results; the compound was inactive in the other large screens; ! = a repeat was not active. Shown is part of a subset that was picked to be rich in hits.

O=C(Nc1nc(SCc2ccccc2Cl)ns1)c1ncn[nH]1	CBX7 AlphaScr 0.053
COc1ccc(-c2cn(-c3ccc(F)cc3)c(SCC(=O)Nc3cc(F)ccc3F)n2)cc1OC	none
COc1ccc(Nc2ncc(C(=O)Nc3cccc(Cl)c3)c3ccccc23)cc1	CBX7 AlphaScr 0.2
CCCCNC(=O)CCC(=O)Nc1ccc2nc(N3CCC(C)CC3)cc(C)c2c1	none
CCN(CC)CCNC(=O)c1cc2c(s1)-c1c(C)cccc1OC2	none
c1ccc(-c2nc(-c3cccnc3)[nH]c2-c2ccccc2)cc1	CBX7 AlphaScr 0.31!
N#Cc1nc(COc2ccc(Cl)cc2)oc1NCc1cccnc1	none
N#Cc1ccc(NC(=O)c2cc(-c3ccc(Cl)cc3)on2)cc1	none
Cc1cc(N2CCN(C)CC2)nc2ccc(NC(=O)c3cccs3)cc12	none
CCc1ccccc1OCCn1c(-c2ccc(Cl)cc2)nc2ccccc2c1=O	none
Cc1ccc(-c2noc(CCC(=O)Nc3ccc4c(c3)OCO4)n2)cc1	none
CC(C)n1cnc2cc(NCc3cccc4ccccc34)ccc21	CBX7 AlphaScr 0.25
COc1ccc(Cc2noc(-c3cc(-c4ccc(F)cc4)nc4ccccc34)n2)cc1OC	none
COc1cc(OC)cc(OCC(O)Cn2cnc3cc(C)c(C)cc32)c1 (stereo not given)	none
CCC(Cc1ccccc1)NC(=O)CC1Oc2ccccc2NC1=O (stereo not given)	none
CCN(CC)C(=O)C(=O)NC(C)C(c1cccs1)N1CCOCC1 (stereo not given)	none
Cc1nc2c(C(=O)NC3CC3)c[nH]n2c(=O)c1Cc1ccccc1F	none
Fc1ccccc1-c1nc(NCc2ccccc2Cl)c2ccccc2n1	none
Cn1c(C(=O)N2CCC(C(=O)NCCCc3ccccc3)CC2)cc2sccc21	none
COC(=O)c1ccc(N2C(=O)CC(NCCN3CCOCC3)C2=O)cc1 (stereo not given)	none
CCC(=C(c1ccc(OC)cc1)c1ccc(OC)cc1)c1cn(CC(O)CN2CCOCC2)c2ccccc12 (stereo not given)	CBX7 AlphaScr 0.41
COc1ccc(-c2nc(SCC(=O)NC3CCCC3)c(-c3ccc(C)cc3)[nH]2)cc1OC	none
c1ccc(-c2csc(Nc3ccccn3)n2)cc1	none
c1ccc(-c2nc3ccccn3c2Nc2ccc3c(c2)OCCO3)cc1	none
CC1(C)CC(CCN)(c2ccc(F)cc2)CCO1 (stereo not given)	none
Cc1cccn2c(Nc3ccc4c(c3)OCCO4)c(-c3ccsc3)nc12	none
CCOc1ccc(-n2c(-c3ccccc3F)nc3c(cnn3-c3ccccc3)c2=O)cc1	none
CC1CCN(c2c(NCc3ccc(C(=O)NCc4cccnc4)cc3)c(=O)c2=O)CC1	none
O=S(=O)(NCCCc1nc2ccccc2[nH]1)c1ccc(Cl)cc1	none
CC1CCN(c2nc(-c3ccccc3O)nc3ccccc23)CC1	none
O=C(c1n[nH]c(=O)c2ccccc12)N1CCN(c2ccccn2)CC1	none
COc1ccc(-c2nc(-c3ccccc3)c(-c3cccs3)[nH]2)cc1OC	none
Cc1ccccc1NCC(O)Cn1c(C)c(C)c2ccccc21 (stereo not given)	none
Fc1ccc(Nc2c(-c3ccccn3)nc3ccc(Cl)cn23)cc1	none
COc1ccc(CN2C(=O)c3cccnc3C2Nc2cc(Cl)ccc2OC)cc1 (stereo not given)	CBX7 AlphaScr 0.0053
CN1CCN(c2oc(COc3ccc(F)cc3)nc2C#N)CC1	none
Cc1ccccc1NC(=O)c1ccc(F)c(S(=O)(=O)N2CCN(c3ccccc3)CC2)c1	none
Cc1oc(-c2cccc(Br)c2)nc1CN1CCC(C(=O)NCC2COc3ccccc3O2)CC1 (stereo not given)	none
Oc1ccc(-c2[nH]c(-c3cccc(Cl)c3)nc2-c2ccccc2)cc1	CBX7 AlphaScr 0.41
CC(=O)Nc1ccc(Nc2nc(-c3sc(C)nc3C)cs2)cc1	none
COc1ccc(Nc2nc(-c3ccccc3Cl)nc3ccccc23)cc1	none
Cc1c(CNCCCc2ccccc2)c(C(=O)O)c(C)n1Cc1ccccc1	none
COc1cccc(CN2C(=O)c3ccccc3Sc3ccc(C(=O)NCc4cccnc4)cc32)c1	none
COc1ccccc1-c1nnc(NC(=O)c2ccc(S(=O)(=O)N(C)Cc3ccccc3)cc2)o1	CBX7 AlphaScr 0.000854
COc1cccc(C(=O)Nc2ccc(S(=O)(=O)N3CCCCC3c3cccnc3)cc2)c1 (stereo not given)	none
Cc1cccc(-c2nc(CN3CCCC(C(=O)NC4CCC(C)CC4)C3)c(C)o2)c1 (stereo not given)	none
COc1ccc(NC(=O)c2c(NCc3cccs3)sc3c2CCC3)c(OC)c1	none
O=C(Nc1nnc(-c2ccccc2)o1)c1ccc(Br)cc1	CBX7 AlphaScr 0.27
COC(=O)c1c[nH]n2c(NC3CCCCC3)c(-c3cccc(C)c3)nc12	none
CCCC1CCC(c2ccc(-c3noc(-c4ccc(O)c(F)c4)n3)cc2)CC1 (stereo not given)	CBX7 AlphaScr 0.493
O=C(CCN1C(=O)c2cccnc2C1=O)Nc1cccc(F)c1	CBX7 AlphaScr 0.443
Cc1ccc(S(=O)(=O)NCC(NC(c2ccccc2)c2ccccc2)c2ccccc2)cc1 (stereo not given)	none
CN1C2CCC1CC(N(CCc1c[nH]c3ccccc13)C(=O)c1ccc(Cl)cc1)C2 (stereo not given)	none
Cc1ccc(-c2cc(C(=O)Nc3ccc(F)cc3)c3ccccc3n2)cc1	none
CC(C)CCNC(=O)c1ccc2nc(-c3ccco3)c(-c3ccco3)nc2c1	none
Cc1nc2ccc(S(=O)(=O)N(C)CC(=O)Nc3nc4ccc(Cl)cc4s3)cc2s1	none
COc1ccc(-c2noc(C(c3ccccc3)c3ccccc3)n2)cc1	none
Cc1ccc(-c2cc(C(=O)NCCCN3CCCCC3)c3ccccc3n2)cc1C	none
CCC1CCCCN1S(=O)(=O)c1ccc(C(=O)Nc2nnc(-c3cccs3)o2)cc1 (stereo not given)	none
COCc1cc(=O)[nH]c(Nc2nc3ccccc3o2)n1	CBX7 AlphaScr 0.12
O=C(CC(C(=O)N1CCc2ccccc21)n1ccnc1)NC1CCCCCCC1 (stereo not given)	none
Nc1c2c(nc3sc4c(c13)CCCCC4)CCCCC2	none
COc1ccc(-c2csc(Nc3ccc(N)cc3)n2)cc1	CBX7 AlphaScr 0.41
CC(C)c1ccc(NC(=O)C(c2ccc3c(c2)OCO3)N2CCc3ccccc32)cc1 (stereo not given)	none
COc1ccc(CNC(=O)CC2Oc3ccc(Cl)cc3NC2=O)cc1 (stereo not given)	none
COc1ccc(-c2nn(C)c3sc(C(=O)N4CCN(c5cccc(C)c5)C(C)C4)cc23)cc1OC (stereo not given)	none
Cc1ccc2nc(-c3ccccn3)c(Nc3ccccc3C)n2c1	CBX7 AlphaScr 0.0067
CC(C)c1ccc(NC(=O)C(c2ccccc2)N2CCc3ccccc32)cc1 (stereo not given)	CBX7 AlphaScr 0.49
COC(=O)c1c[nH]n2c(=O)c(Cc3cccc(C)c3)c(C)nc12	none
COc1ccc(CN2CC(C(=O)NC3CCCC3)CC2=O)cc1 (stereo not given)	none
Cc1ccc2[nH]c(C)c(CCNC(=O)c3cc(F)c(F)cc3Cl)c2c1	none
CCn1c(=O)c(C(=O)NC(C)c2ccccc2)c(O)c2ccccc21 (stereo not given)	none
COc1ccc(-c2nc(-c3cccs3)c(-c3cccs3)[nH]2)cc1OC	CBX7 AlphaScr 0.45
COc1ccc(-c2nnc(NC(=O)c3ccc(S(=O)(=O)N(C)c4ccccc4)cc3)o2)cc1	none
O=C(O)c1ccc(-c2nc(-c3cccc(Cl)c3)c(-c3ccccc3)[nH]2)cc1	none
Cc1ccc(C)c(Cc2c(C)nc3nc(SCC(=O)NCCc4ccccc4)nn3c2C)c1	none
O=C(CS(=O)(=O)c1nc(-c2ccccc2)cn1-c1ccc(Cl)cc1)Nc1ccccc1	none
CCOc1ccc2nc(N3CCCC(C(=O)N4CCN(C)CC4)C3)sc2c1 (stereo not given)	CBX7 AlphaScr 0.38
Cc1cc(Cl)cc2c1N=C(c1ccc(Br)cc1)NN=C2c1ccccc1	none
Cc1cc(C)c(C#N)c(Nc2ccc(C3CCCCC3)cc2)n1	none
CCOc1ccc(-c2cc(CCCC(=O)NCc3ccccc3Cl)no2)cc1	none
CCC(CO)NCC(O)Cn1c(C)c(C)c2ccccc21 (stereo not given)	none
